Screening results from PubChem.
HCV NS3h FP – hepatitis C NS3 helicase inhibition, primary screen | actives 1.6% (n = 16,000) | NS3h Cy5-dT15 DNA binding, fluorescence polarization | inhibition, % at 100 µM;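 active means inhibition above the average over every tested compound plus 3 SD, cut at about 40% in these data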
Cy5 interf NS3h – enhances or quenches Cy5 fluorescence in NS3h assay | Cy5-dT15 DNA with NS3h, fluorescence interference; actives lie on both sides; signal over control mean, under 1 quenches | fluorescence interference ratio at 100 µM | actives 6% (n = 16,000);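 active means compound fluorescence over control fluorescence at most 0.8, a quencher, or at least a set upper limit, an enhancer; inactive means ratio between 0.8 and the set upper limit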
* hit, by the source's call. An excerpt weighted towards active compounds, which were near 7.6% of everything screened.

How did COC(=O)/C(=C\C(=O)c1ccc(Cl)cc1)Nc1ccccc1 do in these assays?
HCV NS3h FP: 11; Cy5 interf NS3h: 1

What do the screens show for `O=C(Nc1ccc2nn(-c3ccccc3)nc2c1)c1ccc(Cl)c([N+](=O)[O-])c1`?
HCV NS3h FP: -8; Cy5 interf NS3h: 0.44*

How did COc1ccc(OC)c(C2NC(=S)NC(C)=C2C(=O)Nc2ccccc2Cl)c1 (stereo not drawn) do in these assays?
HCV NS3h FP: 15; Cy5 interf NS3h: 1.1

How did CC(C(=O)N1c2ccccc2CCc2ccccc21)N1C(=O)c2ccccc2C1=O (stereo not drawn) do in these assays?
HCV NS3h FP: 11; Cy5 interf NS3h: 0.96

Results for Cc1ccc2nsnc2c1NC(=O)c1cccc(Cl)c1 ?
HCV NS3h FP: 11; Cy5 interf NS3h: 1.1

What do the screens show for `C=CCN1C(=O)/C(=C/c2cccc(Br)c2)SC1=S`?
HCV NS3h FP: 0; Cy5 interf NS3h: 0.94

How did Cc1ccc(N=C2NC(=O)/C(=C\c3cccc(Br)c3)S2)cc1C do in these assays?
HCV NS3h FP: 0; Cy5 interf NS3h: 0.79*

Results for COc1cc(C2C3=C(CC(C)(C)CC3=O)OC3=C2C(=O)CC(C)(C)C3)cc(I)c1O ?
HCV NS3h FP: 7; Cy5 interf NS3h: 1.1

What do the screens show for `CCCCOC(=O)c1ccc(NC(C)=O)cc1`?
HCV NS3h FP: 11; Cy5 interf NS3h: 0.68*

What do the screens show for `COC(=O)C1=C(C)N(C)C(C)=C(C(=O)OC)C1c1cccc(OCc2ccccc2)c1`?
HCV NS3h FP: 1; Cy5 interf NS3h: 1

Results for CCOC(=O)c1c(NC(=O)Cn2cnc([N+](=O)[O-])n2)sc2c1CCC2 ?
HCV NS3h FP: 9; Cy5 interf NS3h: 0.57*

Results for Cc1n(Cc2ccccc2)c2ccccc2[n+]1C ?
HCV NS3h FP: -2; Cy5 interf NS3h: 1.1

What do the screens show for `C=CCc1c(C)nc2cc(-c3cccc(F)c3)[nH]n2c1=O`?
HCV NS3h FP: 11; Cy5 interf NS3h: 1.2*

How did CCN(CC)/C(=N\OCc1ccc(Cl)cc1Cl)c1nonc1N do in these assays?
HCV NS3h FP: 16; Cy5 interf NS3h: 0.67*

What do the screens show for `COC(=O)c1cccc(NC(=O)c2ccc[n+]([O-])c2)c1`?
HCV NS3h FP: 4; Cy5 interf NS3h: 1.1

How did Oc1c(Cl)cc(Cl)cc1/C=N\N=C/c1cc(Cl)cc(Cl)c1O do in these assays?
HCV NS3h FP: 7; Cy5 interf NS3h: 1

Results for Cc1cc(Cl)ccc1OCC(=O)Nc1ccc(F)c([N+](=O)[O-])c1 ?
HCV NS3h FP: 11; Cy5 interf NS3h: 0.91

Results for COC(=O)c1cc(NC(=O)c2ccc(Cl)c([N+](=O)[O-])c2)cc(C(=O)OC)c1 ?
HCV NS3h FP: 3; Cy5 interf NS3h: 0.97

How did CC(C)=CCC/C(C)=C/CC(C)(C)C1OCCC(C)O1 (stereo not drawn) do in these assays?
HCV NS3h FP: -4; Cy5 interf NS3h: 1

What do the screens show for `COc1ccc(NC(=O)c2cnn3c2NC(c2ccccc2)CC3C(F)(F)F)cc1OC` (stereo not drawn)?
HCV NS3h FP: 9; Cy5 interf NS3h: 0.73*

What do the screens show for `O=C(Cc1ccccc1)Nc1ccc2oc(-c3ccc(Cl)cc3Cl)nc2c1`?
HCV NS3h FP: -36; Cy5 interf NS3h: 1.3*

Results for O=C(COc1ccccc1Cl)Nc1c[nH]c(=O)[nH]c1=O ?
HCV NS3h FP: -37; Cy5 interf NS3h: 1.3*

Results for Cc1ccc(-c2nc3ccc(C)cn3c2NC(=O)c2ccccc2)cc1 ?
HCV NS3h FP: 26; Cy5 interf NS3h: 0.97

What do the screens show for `CS(=O)(=O)N(CC(O)Cn1c2ccc(Cl)cc2c2cc(Cl)ccc21)c1ccccc1` (stereo not drawn)?
HCV NS3h FP: 13; Cy5 interf NS3h: 0.95

How did CCCC(=O)NC(c1ccc(OC)c(OC)c1)c1c(OC(=O)COc2ccccc2)ccc2ccccc12 (stereo not drawn) do in these assays?
HCV NS3h FP: 12; Cy5 interf NS3h: 0.94

Results for Cc1cc(Cl)ccc1OCC(O)CN1CCCC1 (stereo not drawn) ?
HCV NS3h FP: 1; Cy5 interf NS3h: 1.1

What do the screens show for `O=C(CSc1nc2ccccc2[nH]1)Nc1ccc(F)c([N+](=O)[O-])c1`?
HCV NS3h FP: 16; Cy5 interf NS3h: 0.85

How did COC(=O)c1ccccc1NS(=O)(=O)c1ccc(NC(C)=O)cc1 do in these assays?
HCV NS3h FP: -7; Cy5 interf NS3h: 1

Results for O=C(COc1ccccc1Cl)NNC(=O)c1ccccc1I ?
HCV NS3h FP: 12; Cy5 interf NS3h: 1

How did O=C(CC1(O)C(=O)Nc2ccccc21)c1ccco1 (stereo not drawn) do in these assays?
HCV NS3h FP: 7; Cy5 interf NS3h: 0.78*

What do the screens show for `O=C1NC(=O)N(c2ccc(Cl)cc2)C(=O)/C1=C/c1cccs1`?
HCV NS3h FP: 8; Cy5 interf NS3h: 1

Results for Cc1ccc(-c2nc3cc(Cl)ccc3o2)cc1NC(=O)c1ccc(-c2ccc([N+](=O)[O-])cc2)o1 ?
HCV NS3h FP: -7; Cy5 interf NS3h: 1

How did CSc1nc2c(c(=O)[nH]1)C(c1ccc(Br)cc1)c1c(nc(SC)[nH]c1=O)O2 do in these assays?
HCV NS3h FP: 18; Cy5 interf NS3h: 0.94

How did O=C(C=C(O)c1ccc(F)cc1)C(F)(F)F do in these assays?
HCV NS3h FP: 6; Cy5 interf NS3h: 0.94

How did COc1cccc(/C=C2/C(=O)ON=C2c2ccccc2)c1OC do in these assays?
HCV NS3h FP: 3; Cy5 interf NS3h: 0.83

Results for COc1cc(C=O)cc(Br)c1OCc1ccccc1Cl ?
HCV NS3h FP: 8; Cy5 interf NS3h: 1

Results for Cc1ccc(S(=O)(=O)N2CCC(O)CC2C)cc1 (stereo not drawn) ?
HCV NS3h FP: 20; Cy5 interf NS3h: 0.74*

How did COc1ccc(OC)c(/C=C2/SC(=S)N(CNc3cccc(Cl)c3)C2=O)c1 do in these assays?
HCV NS3h FP: 22; Cy5 interf NS3h: 0.6*

What do the screens show for `CCc1nc(-c2ccccc2)nc(C)c1C`?
HCV NS3h FP: 7; Cy5 interf NS3h: 0.98

How did COc1ccc(N)cc1-n1c(C)ccc1C do in these assays?
HCV NS3h FP: 4; Cy5 interf NS3h: 0.4*

What do the screens show for `COC(=O)c1ccc(NC(=S)NC(=O)c2ccc(F)cc2)cc1`?
HCV NS3h FP: 13; Cy5 interf NS3h: 0.92

How did CC(C)c1ccc(/C=N\n2cnnc2)cc1[N+](=O)[O-] do in these assays?
HCV NS3h FP: 7; Cy5 interf NS3h: 0.89

What do the screens show for `Cc1cc(-c2ccc(F)cc2)nc2cc(C(=O)O)nn12`?
HCV NS3h FP: 4; Cy5 interf NS3h: 0.94

Results for Cc1cc(C)c(S(=O)(=O)Nc2cc(Br)c(O)c3ccccc23)c(C)c1 ?
HCV NS3h FP: 4; Cy5 interf NS3h: 0.96

What do the screens show for `CC(C)CC(=O)Nc1ccc(-c2nc3ccccc3s2)cc1`?
HCV NS3h FP: 11; Cy5 interf NS3h: 1.1

Results for O=S(=O)(c1ccc2ccccc2c1)N(CC(O)CN1CCCCC1)c1ccccc1 (stereo not drawn) ?
HCV NS3h FP: 4; Cy5 interf NS3h: 1.1

How did O=C(O/N=C\c1ccc([N+](=O)[O-])cc1)c1cccs1 do in these assays?
HCV NS3h FP: 3; Cy5 interf NS3h: 0.75*

Results for O=C(NC(NC(=S)Nc1cccc2ccccc12)C(Cl)(Cl)Cl)c1ccccc1 (stereo not drawn) ?
HCV NS3h FP: 8; Cy5 interf NS3h: 0.9

Results for O=C1/C(=C/c2ccc(I)o2)SC(=S)N1Cc1ccccc1 ?
HCV NS3h FP: 7; Cy5 interf NS3h: 0.66*

Results for O=C(Nc1ccc(NC(=O)c2ccc(Cl)cc2Cl)cc1)c1ccc(Cl)c(Cl)c1 ?
HCV NS3h FP: -17; Cy5 interf NS3h: 0.97

How did COc1cc(OC)c([N+](=O)[O-])cc1C=O do in these assays?
HCV NS3h FP: 9; Cy5 interf NS3h: 0.65*

What do the screens show for `O=C(Nc1ccc2c(c1)C(=O)OC2)NC1CCCCC1`?
HCV NS3h FP: 21; Cy5 interf NS3h: 1.4*
